From PubChem
ABCB6 inh 2 = human ABCB6 transporter inhibition; Q9NP58; K562-ABCB6 porphyrin accumulation, flow cytometry, 1 h; hits give low values; actives 0.19% (n = 360,000); fluorescence ratio to DMSO, % at 10 µM;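 active = fluorescence ratio to DMSO below 75%, the collection mean minus 3 SD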;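 note: signal is porphyrin accumulated inside mitochondria; 100% equals median channel fluorescence of DMSO control wells; lower ratio means ABCB6 inhibition with less porphyrin fluorescence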
SKN-1 inh = C. elegans SKN-1 inhibition. inhibition, % at 21.8 µM. actives 0.49% (n = 360,000). C. elegans VP596 Pgst-4::GFP/RFP ratio, acrylamide-induced, 24 h. AID 624304;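 active = interference check ratio from 0.5 to 1.5 plus GFP to RFP signal ratio inhibition reaching or exceeding a fixed threshold, cut at about 30% in these data, passing the limit was not always enough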
Yeast superoxide = yeast age-related superoxide inhibition as caloric restriction mimetic; S. cerevisiae aged cells, superoxide DHE fluorescence; hits give low values; superoxide response (% of plate mean), % at 10 µM; actives 0.18% (n = 330,000); AID 2690;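 active = superoxide response under a set limit, about three screen SD below normal, cut at about 65% in these data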;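 note: yeast aged for seven days with compound at 30 °C before DHE staining; 100% = average MFI of all compound-treated wells on the plate with controls excluded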
Platelet DG rel = platelet dense granule release activity. human platelet-rich plasma, SFLLRN dense granule ATP release, luminescence. inhibition, %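 (compounds screened at 7.5 µM in platelet-rich plasma)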. actives 0.22% (n = 300,000);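 active = mean replicate score, as percent of positive control, at or above 50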
VLA-4 inh = inhibition in a human VLA-4 binding assay; P13612; VLA-4 expressing cells, ligand binding flow cytometry; inhibition, % (about 7 µM as worked out from the volumes in the protocol); actives 0.2% (n = 330,000); AID 2557; in the data active = inhibition above about 50%
Target sequence (P13612 whole entry, looked up): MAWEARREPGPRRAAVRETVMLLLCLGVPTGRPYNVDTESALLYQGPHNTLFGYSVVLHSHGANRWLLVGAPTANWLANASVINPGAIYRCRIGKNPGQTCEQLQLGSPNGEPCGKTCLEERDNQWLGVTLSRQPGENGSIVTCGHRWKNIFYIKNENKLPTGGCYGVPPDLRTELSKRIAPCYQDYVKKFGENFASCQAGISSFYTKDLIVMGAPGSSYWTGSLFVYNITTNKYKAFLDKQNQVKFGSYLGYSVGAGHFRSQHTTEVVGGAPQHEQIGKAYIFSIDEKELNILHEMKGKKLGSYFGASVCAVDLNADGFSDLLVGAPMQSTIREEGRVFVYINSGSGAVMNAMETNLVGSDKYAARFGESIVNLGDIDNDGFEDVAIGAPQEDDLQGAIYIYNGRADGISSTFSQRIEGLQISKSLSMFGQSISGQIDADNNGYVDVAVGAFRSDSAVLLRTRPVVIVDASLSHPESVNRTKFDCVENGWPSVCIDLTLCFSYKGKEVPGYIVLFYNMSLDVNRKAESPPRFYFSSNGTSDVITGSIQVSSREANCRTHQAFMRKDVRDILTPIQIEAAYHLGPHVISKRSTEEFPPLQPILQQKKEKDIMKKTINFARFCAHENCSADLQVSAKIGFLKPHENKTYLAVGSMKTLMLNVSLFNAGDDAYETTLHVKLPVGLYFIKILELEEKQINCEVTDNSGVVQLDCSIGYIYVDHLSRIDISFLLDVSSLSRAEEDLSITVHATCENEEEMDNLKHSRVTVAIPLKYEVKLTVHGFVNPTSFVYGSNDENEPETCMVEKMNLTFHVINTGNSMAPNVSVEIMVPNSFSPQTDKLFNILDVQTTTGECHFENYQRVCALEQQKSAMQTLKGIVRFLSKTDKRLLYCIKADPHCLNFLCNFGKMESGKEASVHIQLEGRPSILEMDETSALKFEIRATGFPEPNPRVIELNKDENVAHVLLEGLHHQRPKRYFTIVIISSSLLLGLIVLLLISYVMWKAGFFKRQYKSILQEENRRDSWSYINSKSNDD
Starred values were filed as active, the others as inactive; · = no result shown. Most compounds without a hit are left out; they make up all but 1.2% or so of the library.

SMILES	ABCB6 inh 2	SKN-1 inh	Yeast superoxide	Platelet DG rel	VLA-4 inh
CC(C)C1C(=O)N(Cc2cn(CCC3OCCO3)nn2)CCS(=O)(=O)N1Cc1ccc(-c2ccc(F)cc2Cl)cc1 (stereo unspecified)	101	-2	·	·	·
COC(=O)c1nc(-c2ccc(C)cc2)oc1N(C)C	98	-4	102	4	3
O=C(c1ccc(Cl)cc1)C1CCCN(Cc2cnn(-c3ccccc3)c2)C1 (stereo unspecified)	95	10	85	2	-28
Cc1ccc(-c2csc(NC(=O)c3ccno3)n2)cc1	98	37*	100	1	-1
CN(Cc1ccccc1)C(=O)[C@@H]1CCCN1C(=O)[C@@H]1CCCN1C(=O)c1cccc(Cl)c1	94	27	·	·	·
Brc1ccc(-c2nc(-c3ccccn3)no2)o1	102	44*	103	-5	10
CCn1c(=O)c2ccccc2n(Cc2cccc([N+](=O)[O-])c2)c1=O	95	-6	100	16	-6
Cc1c(NC(=O)c2ccc(C(=O)Nc3c(C)n(C)n(-c4ccccc4)c3=O)cc2)c(=O)n(-c2ccccc2)n1C	94	16	98	-7	2
CC(C)(C)C(=O)Nc1cc2nn(-c3ccccc3)nc2cc1Cl	105	42*	·	·	·
N#Cc1ccc(-c2cccnc2)nc1SCC(=O)Nc1sc2c(c1C#N)CCC2	99	39*	108	3	-12
CCc1nc2ccc(C(=O)N3CCN(C(C)=O)CC3)cn2c1N(CC)C(=O)NCCc1ccccc1	97	1	·	·	·
C[C@@]12C(=O)N(Cc3ccc(-c4ccccc4)cc3)CC(=O)N1[C@H](/C=C/c1ccccc1)[C@@H]1C(=O)N(c3ccccc3)C(=O)[C@@H]12	95	39*	99	0	18
CC(C)Oc1cccc(C(=O)Nc2ccc(CN3CCOCC3)cc2)c1	98	35*	104	-1	0
CN(C)c1ccc(C=C2SC(=S)NC2=O)cc1	154	40*	·	·	·
Cc1ccccc1S(=O)Cc1ccc(C(=O)N2CCN(C(=O)c3ccco3)CC2)o1 (stereo unspecified)	99	35*	90	7	3
Cc1c(Br)c(-c2n[nH]c(=S)n2Cc2ccco2)nn1C	97	7	89	6	-3
O=c1c2ccccc2ccc2ccccc12	106	35*	93	·	11
CCCCOc1ccc(C(=O)NCC(=O)OCCCOC(=O)CNC(=O)c2ccc(OCCCC)cc2)cc1	98	8	·	·	·
O=C(Nc1sc2c(c1C(=O)c1ccc(Cl)cc1)CCCC2)c1cccnc1	100	35*	99	-1	3
CN(C(=O)OC(C)(C)C)c1ccc(-c2nc3ccccc3s2)cc1	93	43*	·	17	·
Brc1ccc(-c2csc(N/N=C/c3ccco3)n2)cc1	101	65*	82	-6	6
COc1cccc(N2CC(O)=C(c3ccccc3)C2=N)c1	100	35*	118	8	7
CC1(C)NC(=O)N(CC(O)CN2C(=O)NC(C)(C)C2=O)C1=O	97	0	102	7	-19
COc1ccc(OC)c2c1C(=O)C(Cl)=C(Cl)C2=O	116	4	132	66*	-36
CCOc1ccc(C(c2c(C)[nH][nH]c2=O)c2c(C)[nH][nH]c2=O)cc1OC	106	-19	94	3	-10
SMILES	ABCB6 inh 2	SKN-1 inh	Yeast superoxide	Platelet DG rel	VLA-4 inh
C=C1CCC[C@]2(C)C[C@H]3OC(=O)C(CNCC(C)C)[C@H]3CC12 (stereo partly specified)	102	10	94	-4	4
Cc1ccc(NC2=NC3(CCCC3)N=C(N)N2)c(C)c1	100	1	62*	-7	-2
CCOC(=O)CSc1nc2nc(Cl)c(Cl)nc2[nH]1	97	3	·	·	·
O=C(Cn1cnc([N+](=O)[O-])c1)Nc1ccc(F)c(Cl)c1	96	-2	·	2	·
Fc1ccc(CSc2nnc(-c3cccs3)o2)cc1	158	58*	92	-1	9
O=C(CN1CCN(c2ccccc2)CC1)N1N=CCC1c1ccccc1 (stereo unspecified)	104	-11	94	78*	4
COc1cccc(CNc2nc3cc(-c4ccsc4)sc3c(=O)n2C)c1OC	90	6	·	·	·
O=C(Nc1cccc(F)c1)C1CCN(C(=O)Cc2ccccc2)CC1	101	2	109	51*	10
O=C(Nc1ccc(C2CC2(Cl)Cl)cc1)c1ccccc1Br (stereo unspecified)	105	47*	113	-2	-1
CNc1ccc(C=C2C=Cc3ccccc32)cc1	99	82*	·	·	·
COC(=O)c1ccc(Nc2cc(C)nc3ncnn23)cc1	89	37*	107	0	11
NC(=O)N1CCN(C(=O)c2ccco2)CC1	93	-23	96	51*	2
C[C@@H]1CN([C@@H](C)CO)C(=O)c2cc(Br)cnc2O[C@H]1CN(C)C(=O)Cc1cccnc1	96	1	·	·	·
CC1=Nc2ccc(C)cc2/C1=C/c1c(N)n2nc(CC(=O)N3CCOCC3)sc2nc1=O	104	38*	101	-12	-2
Cc1c(C(=O)N2CCN(c3ccccn3)CC2)cccc1[N+](=O)[O-]	93	-9	86	1	11
COc1cc(/C=N/NC(=O)c2nc(C)cc(C)n2)ccc1O	93	4	92	5	1
Oc1ccccc1N=Nc1nc(-c2ccccc2)c(-c2ccccc2)[nH]1	107	19	85	5	90*
CCCCOc1ccc(-c2nc(-c3cccnc3)no2)cc1	199	-2	89	6	14
CCOC(=O)[C@]12CCCC=C1N(Cc1ccccc1)C(=O)[C@H](CC(=O)NCC1CCCCC1)C2	·	-4	·	·	·
C=CCN(CC=C)Cc1c(C)[nH]c2c(C)c(C)ccc2c1=O	114	1	98	2	-1
COc1ccc(C2C(C(=O)OC(C)C)=C(C)N=c3s/c(=C\c4cccs4)c(=O)n32)cc1 (stereo unspecified)	93	43*	118	8	5
O=C(c1ccc(C#Cc2ccccc2)o1)N1CCN(c2ccccn2)CC1	104	8	97	-10	11
CCOC(=O)C1=CCC(c2ccccc2C(F)(F)F)N(S(=O)(=O)c2ccc(C)cc2)C1 (stereo unspecified)	98	-3	·	·	·
Cc1ccc(SCCNC(=O)CN2C(=O)c3ccccc3S2(=O)=O)cc1	95	37*	106	-1	6
Cc1ccnc(NS(=O)(=O)c2ccc(NC(=O)C(C)(C)C)cc2)n1	94	-13	99	0	7
